Activity calls are given as the source filed them. Unless noted, the rule behind the calls is not given here.
Key:
[1] = test system: Wnt5a (protein binding on small-molecule microarray); experiment: Wnt5a binders on small-molecule microarray, primary screen, biophysical, 635/667 nm fluorescence (AID 1142); settings: 635 nm fluorescence, higher = more signal;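 note: fluorescence read at 667 nm with signal to noise per printed feature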
[2] = cell viability in Huh7 cells, primary screen, cytotoxicity control for HCV replication inhibitor project, CellTiter-Glo luminescence, basal, 48 h (AID 1143); settings: Huh7 HCV replicon, higher = more signal, called active from +8 up or from −8 down;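 note: Huh7 hepatoma cells carrying a hepatitis C replication reporter with no stimulus; test concentration not given here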
[3] = P. aeruginosa biofilm formation inhibitors, primary screen, PAO1 strain, BacTiter-Glo luminescence, LB-PBS (AID 1144); settings: 12 h, higher = more signal
[4] = CREB reporter modulators without forskolin, primary screen, cell-based, PC12, CRE-LacZ reporter, unstimulated (AID 1145); settings: no forskolin, luminescence, 4.5 h, higher = more signal, called active from +8 up or from −8 down
[5] = CREB reporter modulators under forskolin, primary screen, cell-based, PC12, CRE-LacZ reporter, forskolin-stimulated (AID 1146); settings: luminescence, 4.5 h, higher = more signal, called active from +8 up or from −8 down;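 note: PC12 cells with 6xCRE LacZ reporter stimulated by forskolin 10 µM; beta-galactosidase reporter signal reflecting CREB driven transcription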
[6] = target: Streptavidin (Streptomyces avidinii) (UniProt P22629); experiment: streptavidin binders on small-molecule microarray, primary screen, artefact control for SMM compound annotation, biophysical, 635/667 nm fluorescence (AID 1147); settings: streptavidin binding, higher = more signal;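 note: signal reflects streptavidin binding to arrayed compounds as a control protein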
Chain of Streptavidin (Streptomyces avidinii) (P22629 whole entry, looked up): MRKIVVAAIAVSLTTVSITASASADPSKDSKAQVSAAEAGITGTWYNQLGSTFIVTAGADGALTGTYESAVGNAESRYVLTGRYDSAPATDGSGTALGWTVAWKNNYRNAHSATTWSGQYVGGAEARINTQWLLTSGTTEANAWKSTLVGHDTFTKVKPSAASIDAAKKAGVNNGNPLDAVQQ

[7] = small-molecule binders of probe aInhba, primary screen, biochemical, small-molecule microarray, 635/667 nm fluorescence (AID 1148); settings: higher = more signal;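 note: score merges 667nm spot fluorescence with signal-to-noise for antibody binding to printed compounds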
[8] = target: Torsin-1A (Homo sapiens) (UniProt O14656); experiment: torsin A binders from cell lysate, primary screen, small-molecule microarray, wild-type, 635/667 nm (AID 1149); settings: COS7 hTOR1A-WT lysate, 635 nm fluorescence, higher = more signal
Chain of Torsin-1A (Homo sapiens) (O14656 whole entry, looked up): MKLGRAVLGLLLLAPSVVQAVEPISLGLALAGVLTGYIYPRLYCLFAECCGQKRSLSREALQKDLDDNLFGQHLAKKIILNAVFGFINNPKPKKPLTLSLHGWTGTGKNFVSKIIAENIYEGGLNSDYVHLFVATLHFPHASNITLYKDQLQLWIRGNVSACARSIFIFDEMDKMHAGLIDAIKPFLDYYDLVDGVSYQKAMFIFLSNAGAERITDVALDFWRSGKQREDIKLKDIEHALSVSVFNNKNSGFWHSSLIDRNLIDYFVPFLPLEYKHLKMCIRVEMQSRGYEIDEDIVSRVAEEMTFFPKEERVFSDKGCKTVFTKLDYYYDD

[9] = target: Torsin-1A (Homo sapiens) (UniProt O14656); experiment: small-molecule binders of mutant TOR1A in lysate, primary screen, cell lysate, small-molecule microarray, COS7 lysate, 635/667 nm fluorescence (AID 1150); settings: COS7 hTOR1A mutant lysate, 635 nm fluorescence, higher = more signal;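 note: score pools 667 nm emission and signal to noise measuring lysate protein binding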
[10] = test system: Sonic hedgehog protein (Shh); experiment: small-molecule binders of Shh protein, primary screen, biochemical, small-molecule microarray, 635/667 nm fluorescence (AID 1151); settings: small-molecule microarray binding, 635 nm fluorescence; higher = more signal;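 note: Shh protein binding to compounds spotted on small-molecule microarray slides; score combines spot fluorescence intensity with signal-to-noise across triplicate slides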
[11] = E. coli DRC41 culture turbidity changes, primary screen, E. coli filamentation inducer project, strain DRC41, OD650, 48 h (AID 1152);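 note: E. coli MC1000 strain DRC41 lacking acrAB efflux pump and sulA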; settings: E. coli DRC41 (acrAB sulA), higher = more signal, called active from +8 up or from −8 down
[12] = small-molecule binders of probe aLefty1, primary screen, biochemical, small-molecule microarray, 635/667 nm fluorescence (AID 1153); settings: higher = more signal;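 note: score merges spot fluorescence with signal-to-noise ratio from the scanned slide images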
[13] = PSAC antagonists in infected red cells, primary screen, cell-based, P. falciparum Indochina, OD700, 1 h (AID 1154); settings: P. falciparum Indochina infected RBC osmotic lysis, higher = more signal, called active from +8 up or from −8 down
[14] = PSAC antagonists in infected red cells, primary screen, cell-based, P. falciparum Indochina, OD700, 2 h (AID 1155);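 note: lysis reports solute entry through the parasite surface anion channel PSAC; channel blockers reduce lysis of infected cells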; settings: P. falciparum Indochina infected erythrocytes, osmotic lysis OD700; higher = more signal, called active from +8 up or from −8 down
[15] = osmotic lysis modulators in infected erythrocytes, primary screen, PSAC antagonist project, cell-based, P. falciparum Indochina, OD700, 3 h (AID 1156); settings: higher = more signal, called active from +8 up or from −8 down
[16] = PSAC antagonists in infected red cells, primary screen, cell-based, P. falciparum Indochina, OD700, 18 h (AID 1157); settings: P. falciparum Indochina infected erythrocytes, osmotic lysis OD700, 18 h; higher = more signal, called active from +8 up or from −8 down
[17] = modulators of S6 phosphorylation in cells, primary screen, cell-based, A549, cytoblot, luminescence, serum-stimulated (AID 1158); settings: A549 phospho-S6 cytoblot, 5 h, higher = more signal;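 note: serum-stimulated A549 lung adenocarcinoma cells; signal is phosphorylated S6 detected by cytoblot immunostaining with HRP secondary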
[18] = target: NADPH oxidase 2 (Homo sapiens) (UniProt P04839); experiment: NOX2-dependent H2O2 signal modulators, primary screen, NOX inhibitor project, cell-based, HEK293-NOX2, PMA-stimulated, Amplex Red fluorescence (AID 1159); settings: 45 min, higher = more signal, called active from +8 up or from −8 down; note: test concentration not given here
Chain of NADPH oxidase 2 (Homo sapiens) (P04839 whole entry, looked up): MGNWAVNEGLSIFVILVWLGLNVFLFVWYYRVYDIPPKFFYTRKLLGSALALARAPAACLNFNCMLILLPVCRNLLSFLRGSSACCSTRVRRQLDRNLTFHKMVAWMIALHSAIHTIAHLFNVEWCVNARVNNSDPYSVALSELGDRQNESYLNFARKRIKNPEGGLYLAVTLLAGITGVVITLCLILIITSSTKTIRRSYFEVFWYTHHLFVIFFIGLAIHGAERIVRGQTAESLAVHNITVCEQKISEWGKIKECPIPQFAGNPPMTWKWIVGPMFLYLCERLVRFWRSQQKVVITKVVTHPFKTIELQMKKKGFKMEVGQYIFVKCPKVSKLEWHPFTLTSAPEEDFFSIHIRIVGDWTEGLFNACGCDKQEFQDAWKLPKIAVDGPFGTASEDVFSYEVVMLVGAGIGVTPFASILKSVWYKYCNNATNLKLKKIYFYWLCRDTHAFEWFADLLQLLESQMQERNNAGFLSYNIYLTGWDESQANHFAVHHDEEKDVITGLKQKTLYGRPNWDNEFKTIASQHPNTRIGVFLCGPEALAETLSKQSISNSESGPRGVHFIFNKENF

[19] = target: NADPH oxidase 4 (Homo sapiens) (UniProt Q9NPH5); experiment: NOX4-dependent H2O2 signal modulators, primary screen, NOX inhibitor project, cell-based, HEK293-NOX4, tetracycline-induced, Amplex Red fluorescence (AID 1160); settings: 45 min, higher = more signal, called active from +8 up or from −8 down
Chain of NADPH oxidase 4 (Homo sapiens) (Q9NPH5 whole entry, looked up): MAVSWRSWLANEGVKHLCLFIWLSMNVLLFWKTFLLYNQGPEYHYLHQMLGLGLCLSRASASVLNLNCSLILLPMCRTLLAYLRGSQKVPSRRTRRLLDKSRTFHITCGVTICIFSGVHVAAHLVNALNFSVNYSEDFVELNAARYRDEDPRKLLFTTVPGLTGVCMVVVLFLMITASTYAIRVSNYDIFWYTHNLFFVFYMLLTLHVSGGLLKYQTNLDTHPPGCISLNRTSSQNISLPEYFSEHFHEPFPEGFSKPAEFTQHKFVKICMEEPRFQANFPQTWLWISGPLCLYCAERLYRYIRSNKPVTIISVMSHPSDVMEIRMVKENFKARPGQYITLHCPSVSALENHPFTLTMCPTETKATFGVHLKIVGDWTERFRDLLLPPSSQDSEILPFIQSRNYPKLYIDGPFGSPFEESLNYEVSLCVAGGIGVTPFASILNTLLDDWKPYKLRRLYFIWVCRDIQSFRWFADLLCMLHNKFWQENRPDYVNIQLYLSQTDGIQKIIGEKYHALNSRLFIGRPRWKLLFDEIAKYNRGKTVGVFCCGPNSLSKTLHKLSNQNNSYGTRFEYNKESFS

[20] = target: NADPH oxidase 5 (Homo sapiens) (UniProt Q96PH1); experiment: NOX5-dependent H2O2 signal modulators, primary screen, NOX inhibitor project, cell-based, HEK293-NOX5, Amplex Red fluorescence (AID 1161); settings: HEK293-NOX5, ionomycin, 45 min, higher = more signal
Chain of NADPH oxidase 5 (Homo sapiens) (Q96PH1 whole entry, looked up): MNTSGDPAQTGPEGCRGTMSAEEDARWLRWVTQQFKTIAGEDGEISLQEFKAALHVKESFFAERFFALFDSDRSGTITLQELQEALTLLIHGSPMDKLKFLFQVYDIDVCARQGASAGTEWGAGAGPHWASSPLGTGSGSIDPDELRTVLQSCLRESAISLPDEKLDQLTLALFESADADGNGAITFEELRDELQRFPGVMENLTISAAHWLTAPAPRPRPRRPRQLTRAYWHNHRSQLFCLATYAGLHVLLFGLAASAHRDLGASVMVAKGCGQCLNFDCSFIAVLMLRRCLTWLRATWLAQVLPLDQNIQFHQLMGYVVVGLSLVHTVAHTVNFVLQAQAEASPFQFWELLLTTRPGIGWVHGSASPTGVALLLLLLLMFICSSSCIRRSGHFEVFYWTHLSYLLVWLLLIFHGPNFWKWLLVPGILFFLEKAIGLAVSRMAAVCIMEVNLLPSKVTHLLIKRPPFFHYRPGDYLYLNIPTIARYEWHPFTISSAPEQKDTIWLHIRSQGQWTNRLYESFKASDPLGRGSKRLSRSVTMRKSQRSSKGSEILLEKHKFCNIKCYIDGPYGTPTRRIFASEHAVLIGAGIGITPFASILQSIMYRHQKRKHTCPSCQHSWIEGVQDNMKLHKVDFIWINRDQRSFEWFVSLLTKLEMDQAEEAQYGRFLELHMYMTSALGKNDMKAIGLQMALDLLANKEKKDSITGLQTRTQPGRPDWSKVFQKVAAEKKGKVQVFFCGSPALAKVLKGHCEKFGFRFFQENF

For CC(C)[C@@H](OCc1ccccc1)[C@H](C)CON=C1[C@H]2CCn3c(=O)n(-c4ccccc4)c(=O)n3[C@H]2[C@H](O)[C@@H]2O[C@H]12, the composite z-score [1] was 0.186, the z-score [2] was -0.367 (inactive) and the z-score [3] was 1.21 (inactive). The z-score [4] was -0.408 (inactive), the z-score [5] was 1.2 (inactive) and the composite z-score [6] was 0.164. It also gave a composite z-score [7] of -0.128, a composite z-score [8] of 0.0645 and a composite z-score [9] of 0.41. For the same molecule, the composite z-score [10] was 0.89, the z-score [11] was 0.352 (inactive) and the composite z-score [12] was -0.186. The z-score [13] was 0.509 (inactive), the z-score [14] was -0.116 (inactive) and the z-score [15] was -0.171 (inactive). The z-score [16] was 0.245 (inactive), the z-score [17] was -0.952 and the z-score [18] was -0.662 (inactive). For the same molecule, the z-score [19] was 0.202 (inactive) and the z-score [20] was -0.851.
For O=C1[C@H]2[C@H]3[C@H](O)[C@H](O)CC(=NO[C@@H]4O[C@H](CO)[C@@H](O)[C@H](O)[C@H]4O)[C@@H]3CC[C@H]2C(=O)N1C[C@@H]1CCCO1, the composite z-score [1] was 0.185, the z-score [2] was -2.92 (inactive) and the z-score [3] was -0.131 (inactive). For the same molecule, the z-score [4] was 0.885 (inactive), the z-score [5] was 0.0432 (inactive) and the composite z-score [6] was 0.0066. It also gave a composite z-score [7] of -0.128, a composite z-score [8] of 0.339 and a composite z-score [9] of -0.0388. For the same molecule, the composite z-score [10] was 0.89, the z-score [11] was -1.2 (inactive) and the composite z-score [12] was -0.0462. For the same molecule, the z-score [13] was 0.377 (inactive), the z-score [14] was -0.963 (inactive) and the z-score [15] was 0.389 (inactive). For the same molecule, the z-score [16] was -2.39 (inactive), the z-score [17] was 0.054 and the z-score [18] was -2.04 (inactive). The z-score [19] was -0.772 (inactive) and the z-score [20] was -0.711.
With CCN1C(=O)[C@H]2[C@H]3[C@H](O)[C@H](O)CC(=NOCC=C(C)CCC=C(C)C)[C@@H]3CC[C@H]2C1=O the composite z-score [1] was 0.288, the z-score [2] was -2.44 (inactive) and the z-score [3] was 0.17 (inactive). The z-score [4] was -0.115 (inactive), the z-score [5] was -0.157 (inactive) and the composite z-score [6] was -0.43. For the same molecule, the composite z-score [7] was -0.204, the composite z-score [8] was 2.38 and the composite z-score [9] was 0.981. The composite z-score [10] was 2.07, the z-score [11] was -1.27 (inactive) and the composite z-score [12] was -0.22. For the same molecule, the z-score [13] was 1.17 (inactive), the z-score [14] was 0.579 (inactive) and the z-score [15] was 0.0742 (inactive). The z-score [16] was 0.134 (inactive), the z-score [17] was -0.23 and the z-score [18] was 1.56 (inactive). The z-score [19] was 0.207 (inactive) and the z-score [20] was -1.06.
In the case of COc1cccc([C@H]2Oc3ccc(OC)cc3C(=NO[C@@H](C)c3cc(-c4c(C)cc(C)cc4C)no3)[C@@H]2O)c1, the composite z-score [1] is reported as -0.556, the z-score [2] is reported as -0.686 (inactive) and the z-score [3] is reported as 0.409 (inactive). For the same molecule, the z-score [4] was 1.42 (inactive), the z-score [5] was 0.596 (inactive) and the composite z-score [6] was -0.756. The composite z-score [7] was -0.23, the composite z-score [8] was -1.26 and the composite z-score [9] was -0.489. The composite z-score [10] was -2.3, the z-score [11] was -1.74 (inactive) and the composite z-score [12] was -0.0061. For the same molecule, the z-score [13] was 5.05 (inactive), the z-score [14] was 1.38 (inactive) and the z-score [15] was -0.0548 (inactive). The z-score [16] was 0.907 (inactive), the z-score [17] was -0.902 and the z-score [18] was 0.314 (inactive). The z-score [19] was 0.21 (inactive) and the z-score [20] was -0.577.
For CC(=O)OC[C@H]1O[C@H](CC=NOC(C)CN2CCCc3nc(C)c(C)cc32)C=C[C@@H]1OC(C)=O (stereo not given in full), the composite z-score [1] was 0.417, the z-score [2] was 0.169 (inactive) and the z-score [3] was 0.649 (inactive). The z-score [4] was -0.961 (inactive), the z-score [5] was 0.0009 (inactive) and the composite z-score [6] was -0.0656. The composite z-score [7] was -0.0221, the composite z-score [8] was 1.19 and the composite z-score [9] was -0.0919. For the same molecule, the composite z-score [10] was 1.1, the z-score [11] was 0.134 (inactive) and the composite z-score [12] was -0.0222. The z-score [13] was 1.3 (inactive), the z-score [14] was 0.674 (inactive) and the z-score [15] was 0.594 (inactive). For the same molecule, the z-score [16] was 0.588 (inactive), the z-score [17] was -0.597 and the z-score [18] was -2.12 (inactive). For the same molecule, the z-score [19] was -2.2 (inactive) and the z-score [20] was -0.898.
In the case of CCOC(=O)[C@H](Cc1ccccc1)NC(=O)CCC1CC(OC(=O)NCc2cccc3ccccc23)CC2(CCCC(COC(=O)NCCc3ccccc3OC)O2)O1 (stereo not given in full), the composite z-score [1] is reported as 0.201, the z-score [2] is reported as -0.534 (inactive) and the z-score [3] is reported as 0.0213 (inactive). The z-score [4] was 0.104 (inactive), the z-score [5] was -0.745 (inactive) and the composite z-score [6] was 0.486. It also gave a composite z-score [7] of -0.0552, a composite z-score [8] of 0.265 and a composite z-score [9] of 0.0946. For the same molecule, the composite z-score [10] was 1.1, the z-score [11] was -0.0287 (inactive) and the composite z-score [12] was -0.101. The z-score [13] was -0.623 (inactive), the z-score [14] was 0.185 (inactive) and the z-score [15] was -0.602 (inactive). The z-score [16] was 0.0286 (inactive), the z-score [17] was -0.352 and the z-score [18] was 0.884 (inactive). For the same molecule, the z-score [19] was 1.15 (inactive) and the z-score [20] was 1.06.
In the case of COc1cccc([C@H](O)Cn2cc(-c3ccc(CON=C(C)C)cc3)nn2)c1, the composite z-score [1] is reported as -0.0033, the z-score [2] is reported as -0.385 (inactive) and the z-score [3] is reported as -0.24 (inactive). The z-score [4] was 1.55 (inactive), the z-score [5] was -0.222 (inactive) and the composite z-score [6] was -0.207. For the same molecule, the composite z-score [7] was 0.0082, the composite z-score [8] was 0.0944 and the composite z-score [9] was 0.271. The composite z-score [10] was -0.348, the z-score [11] was 0.697 (inactive) and the composite z-score [12] was -0.103. The z-score [13] was 25.6 (active), the z-score [14] was 12.2 (active) and the z-score [15] was 0.99 (inactive). The z-score [16] was 1.54 (inactive), the z-score [17] was -1.07 and the z-score [18] was 0.0342 (inactive). For the same molecule, the z-score [19] was -0.0373 (inactive) and the z-score [20] was -0.169.
For COc1ccc(O[C@H]2C=C[C@@H](c3ccccc3)O[C@@H]2CON=C2c3cc(OC)ccc3O[C@H](c3cccc(OC)c3)[C@H]2O)cc1, the composite z-score [1] was 0.288, the z-score [2] was -0.0115 (inactive) and the z-score [3] was -0.0389 (inactive). The z-score [4] was 0.913 (inactive), the z-score [5] was 0.411 (inactive) and the composite z-score [6] was 0.414. For the same molecule, the composite z-score [7] was -0.224, the composite z-score [8] was 0.0513 and the composite z-score [9] was 0.37. The composite z-score [10] was 0.105, the z-score [11] was -1.41 (inactive) and the composite z-score [12] was -0.237. For the same molecule, the z-score [13] was 4.7 (inactive), the z-score [14] was 1.12 (inactive) and the z-score [15] was -0.392 (inactive). The z-score [16] was 0.442 (inactive), the z-score [17] was -1.1 and the z-score [18] was -0.0682 (inactive). For the same molecule, the z-score [19] was 0.264 (inactive) and the z-score [20] was 0.562.
